In ChEMBL document CHEMBL2218924, “A broad activity screen in support of a chemogenomic map for kinase signalling research and drug discovery” (Biochem J, 2013):

Assays:
[1] = target: Serine/threonine-protein kinase WNK2 (Homo sapiens) (UniProt Q9Y3S1); settings: at 10 µM
[2] = target: Serine/threonine-protein kinase WNK3 (Homo sapiens) (UniProt Q9BYP7); settings: at 1 µM
[3] = target: Serine/threonine-protein kinase WNK3 (Homo sapiens) (UniProt Q9BYP7); settings: at 10 µM
[4] = target: Tyrosine-protein kinase Yes (Homo sapiens) (UniProt P07947); settings: at 1 µM
[5] = target: Tyrosine-protein kinase Yes (Homo sapiens) (UniProt P07947); settings: at 10 µM
[6] = target: T1, Tyrosine-protein kinase ZAP-70 (Homo sapiens) (UniProt P43403); settings: at 1 µM
T1 sequence (whole entry): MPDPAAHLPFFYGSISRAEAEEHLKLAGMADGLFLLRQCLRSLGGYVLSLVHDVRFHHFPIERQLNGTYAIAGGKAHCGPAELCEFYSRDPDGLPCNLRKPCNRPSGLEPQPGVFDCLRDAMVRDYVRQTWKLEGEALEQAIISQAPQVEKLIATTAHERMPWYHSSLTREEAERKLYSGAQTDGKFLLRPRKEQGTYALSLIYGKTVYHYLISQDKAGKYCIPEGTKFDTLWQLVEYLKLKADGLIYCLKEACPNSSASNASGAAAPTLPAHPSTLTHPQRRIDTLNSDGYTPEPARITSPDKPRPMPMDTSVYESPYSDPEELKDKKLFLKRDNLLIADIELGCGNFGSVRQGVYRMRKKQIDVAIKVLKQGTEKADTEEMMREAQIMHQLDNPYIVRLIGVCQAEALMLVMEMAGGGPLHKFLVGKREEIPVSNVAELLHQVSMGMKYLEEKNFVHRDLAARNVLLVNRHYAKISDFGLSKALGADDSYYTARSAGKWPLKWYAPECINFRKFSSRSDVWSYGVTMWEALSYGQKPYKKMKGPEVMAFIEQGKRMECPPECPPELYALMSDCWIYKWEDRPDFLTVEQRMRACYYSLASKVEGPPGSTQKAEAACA

[7] = target: Death-associated protein kinase 3 (Homo sapiens) (UniProt O43293); settings: at 1 µM
[8] = target: Death-associated protein kinase 3 (Homo sapiens) (UniProt O43293); settings: at 10 µM
[9] = target: RAF proto-oncogene serine/threonine-protein kinase (Homo sapiens) (UniProt P04049); settings: at 1 µM
[10] = target: RAF proto-oncogene serine/threonine-protein kinase (Homo sapiens) (UniProt P04049); settings: at 10 µM

Chain of Serine/threonine-protein kinase WNK3 (Homo sapiens) (Q9BYP7 whole entry): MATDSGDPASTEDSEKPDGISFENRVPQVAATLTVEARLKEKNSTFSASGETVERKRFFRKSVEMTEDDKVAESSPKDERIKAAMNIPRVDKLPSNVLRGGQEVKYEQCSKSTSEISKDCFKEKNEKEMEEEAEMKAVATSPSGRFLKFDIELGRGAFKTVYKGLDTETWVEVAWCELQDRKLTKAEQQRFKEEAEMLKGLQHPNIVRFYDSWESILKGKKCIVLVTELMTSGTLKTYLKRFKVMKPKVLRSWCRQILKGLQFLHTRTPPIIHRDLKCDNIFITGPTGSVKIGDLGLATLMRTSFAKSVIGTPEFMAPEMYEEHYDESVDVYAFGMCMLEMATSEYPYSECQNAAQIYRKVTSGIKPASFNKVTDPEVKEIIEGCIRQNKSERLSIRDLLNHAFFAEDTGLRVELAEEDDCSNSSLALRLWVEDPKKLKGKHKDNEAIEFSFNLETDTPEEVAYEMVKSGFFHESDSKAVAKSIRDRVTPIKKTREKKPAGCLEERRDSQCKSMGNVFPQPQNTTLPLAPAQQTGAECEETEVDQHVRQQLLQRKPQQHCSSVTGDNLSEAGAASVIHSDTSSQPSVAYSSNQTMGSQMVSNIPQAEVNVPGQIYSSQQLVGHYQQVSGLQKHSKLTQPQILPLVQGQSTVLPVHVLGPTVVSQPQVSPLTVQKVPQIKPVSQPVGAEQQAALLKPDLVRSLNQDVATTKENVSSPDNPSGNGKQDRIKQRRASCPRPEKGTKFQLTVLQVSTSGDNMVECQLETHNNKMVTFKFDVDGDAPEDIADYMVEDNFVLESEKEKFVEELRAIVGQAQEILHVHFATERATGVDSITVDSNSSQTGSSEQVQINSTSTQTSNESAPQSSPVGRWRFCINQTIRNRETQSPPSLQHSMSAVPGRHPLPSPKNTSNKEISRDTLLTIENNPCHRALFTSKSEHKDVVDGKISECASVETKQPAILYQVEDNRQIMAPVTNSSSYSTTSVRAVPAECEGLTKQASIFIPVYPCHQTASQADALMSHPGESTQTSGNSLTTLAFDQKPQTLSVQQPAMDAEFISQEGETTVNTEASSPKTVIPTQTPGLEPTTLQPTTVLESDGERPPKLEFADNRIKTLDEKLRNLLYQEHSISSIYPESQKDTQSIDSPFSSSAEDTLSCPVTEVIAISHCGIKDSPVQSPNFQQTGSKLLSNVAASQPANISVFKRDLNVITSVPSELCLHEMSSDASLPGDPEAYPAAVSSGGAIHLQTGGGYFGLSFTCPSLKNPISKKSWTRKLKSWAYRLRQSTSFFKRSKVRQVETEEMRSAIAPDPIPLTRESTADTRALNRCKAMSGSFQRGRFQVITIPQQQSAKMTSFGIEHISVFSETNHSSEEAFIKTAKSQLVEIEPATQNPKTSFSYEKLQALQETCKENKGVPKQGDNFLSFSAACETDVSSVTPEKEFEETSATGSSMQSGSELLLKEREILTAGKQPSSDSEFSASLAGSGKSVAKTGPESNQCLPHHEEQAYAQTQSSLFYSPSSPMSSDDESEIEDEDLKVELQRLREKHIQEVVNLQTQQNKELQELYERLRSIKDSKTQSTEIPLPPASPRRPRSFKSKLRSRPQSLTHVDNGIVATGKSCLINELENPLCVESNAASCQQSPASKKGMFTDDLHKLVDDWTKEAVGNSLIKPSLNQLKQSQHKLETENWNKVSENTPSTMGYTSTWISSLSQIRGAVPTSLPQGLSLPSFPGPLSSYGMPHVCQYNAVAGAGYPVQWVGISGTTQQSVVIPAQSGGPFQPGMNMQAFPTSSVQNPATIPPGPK
Chain of Serine/threonine-protein kinase WNK2 (Homo sapiens) (Q9Y3S1 whole entry): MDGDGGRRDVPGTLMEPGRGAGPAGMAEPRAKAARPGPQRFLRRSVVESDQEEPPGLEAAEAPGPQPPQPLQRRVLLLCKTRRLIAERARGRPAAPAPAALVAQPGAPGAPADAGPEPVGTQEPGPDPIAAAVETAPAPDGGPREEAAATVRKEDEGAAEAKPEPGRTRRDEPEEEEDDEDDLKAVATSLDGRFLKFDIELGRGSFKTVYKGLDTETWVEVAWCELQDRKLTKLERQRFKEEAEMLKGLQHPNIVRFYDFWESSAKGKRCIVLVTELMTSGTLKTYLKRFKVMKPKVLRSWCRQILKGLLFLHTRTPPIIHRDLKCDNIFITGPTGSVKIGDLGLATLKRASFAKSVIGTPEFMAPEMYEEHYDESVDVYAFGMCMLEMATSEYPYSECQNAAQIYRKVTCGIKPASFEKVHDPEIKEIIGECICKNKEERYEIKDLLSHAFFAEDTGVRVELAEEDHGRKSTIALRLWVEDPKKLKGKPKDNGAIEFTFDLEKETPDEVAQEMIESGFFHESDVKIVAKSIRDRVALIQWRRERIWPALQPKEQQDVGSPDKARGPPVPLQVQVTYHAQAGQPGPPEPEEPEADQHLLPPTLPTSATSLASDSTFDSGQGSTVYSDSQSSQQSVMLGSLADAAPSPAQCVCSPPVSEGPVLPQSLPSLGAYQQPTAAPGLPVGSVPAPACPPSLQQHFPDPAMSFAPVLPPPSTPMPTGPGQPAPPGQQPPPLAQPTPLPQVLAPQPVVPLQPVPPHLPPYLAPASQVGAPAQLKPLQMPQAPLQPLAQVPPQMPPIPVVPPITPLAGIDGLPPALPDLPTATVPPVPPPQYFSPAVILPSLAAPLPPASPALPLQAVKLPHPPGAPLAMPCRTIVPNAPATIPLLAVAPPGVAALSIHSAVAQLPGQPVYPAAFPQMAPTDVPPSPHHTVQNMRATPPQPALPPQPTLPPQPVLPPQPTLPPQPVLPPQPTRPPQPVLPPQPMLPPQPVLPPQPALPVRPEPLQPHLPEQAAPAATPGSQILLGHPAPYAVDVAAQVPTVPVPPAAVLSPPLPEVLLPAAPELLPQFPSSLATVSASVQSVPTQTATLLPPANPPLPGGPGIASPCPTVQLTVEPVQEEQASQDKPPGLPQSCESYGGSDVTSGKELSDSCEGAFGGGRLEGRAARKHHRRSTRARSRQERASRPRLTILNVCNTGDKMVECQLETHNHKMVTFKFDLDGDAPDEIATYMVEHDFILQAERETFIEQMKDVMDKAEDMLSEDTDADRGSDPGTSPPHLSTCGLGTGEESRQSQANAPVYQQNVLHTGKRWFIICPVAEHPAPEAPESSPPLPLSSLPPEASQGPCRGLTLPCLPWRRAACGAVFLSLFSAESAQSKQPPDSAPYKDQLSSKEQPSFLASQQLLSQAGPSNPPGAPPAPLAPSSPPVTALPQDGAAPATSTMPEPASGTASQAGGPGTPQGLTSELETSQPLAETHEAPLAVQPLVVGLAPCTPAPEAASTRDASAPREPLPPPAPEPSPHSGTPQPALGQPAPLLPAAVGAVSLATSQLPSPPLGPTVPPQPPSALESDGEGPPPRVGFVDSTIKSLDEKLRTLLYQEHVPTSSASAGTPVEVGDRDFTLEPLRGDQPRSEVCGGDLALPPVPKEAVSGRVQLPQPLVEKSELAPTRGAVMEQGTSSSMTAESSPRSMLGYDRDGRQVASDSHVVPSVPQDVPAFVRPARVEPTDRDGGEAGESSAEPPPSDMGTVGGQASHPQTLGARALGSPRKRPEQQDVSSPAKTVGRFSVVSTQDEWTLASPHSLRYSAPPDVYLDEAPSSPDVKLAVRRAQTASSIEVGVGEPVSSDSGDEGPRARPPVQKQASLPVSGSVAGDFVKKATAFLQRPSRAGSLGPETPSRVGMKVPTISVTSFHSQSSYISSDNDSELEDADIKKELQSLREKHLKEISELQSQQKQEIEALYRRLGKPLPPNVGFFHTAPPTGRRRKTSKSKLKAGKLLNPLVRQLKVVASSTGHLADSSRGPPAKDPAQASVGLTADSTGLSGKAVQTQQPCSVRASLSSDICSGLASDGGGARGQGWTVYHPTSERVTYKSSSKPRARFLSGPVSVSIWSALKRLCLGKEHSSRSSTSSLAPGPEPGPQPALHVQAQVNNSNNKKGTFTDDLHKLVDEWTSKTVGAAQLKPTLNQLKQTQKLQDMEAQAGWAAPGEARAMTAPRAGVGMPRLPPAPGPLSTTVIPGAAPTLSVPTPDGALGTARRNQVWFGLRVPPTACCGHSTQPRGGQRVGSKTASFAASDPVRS
Chain of Tyrosine-protein kinase Yes (Homo sapiens) (P07947 2-543 limits assumed): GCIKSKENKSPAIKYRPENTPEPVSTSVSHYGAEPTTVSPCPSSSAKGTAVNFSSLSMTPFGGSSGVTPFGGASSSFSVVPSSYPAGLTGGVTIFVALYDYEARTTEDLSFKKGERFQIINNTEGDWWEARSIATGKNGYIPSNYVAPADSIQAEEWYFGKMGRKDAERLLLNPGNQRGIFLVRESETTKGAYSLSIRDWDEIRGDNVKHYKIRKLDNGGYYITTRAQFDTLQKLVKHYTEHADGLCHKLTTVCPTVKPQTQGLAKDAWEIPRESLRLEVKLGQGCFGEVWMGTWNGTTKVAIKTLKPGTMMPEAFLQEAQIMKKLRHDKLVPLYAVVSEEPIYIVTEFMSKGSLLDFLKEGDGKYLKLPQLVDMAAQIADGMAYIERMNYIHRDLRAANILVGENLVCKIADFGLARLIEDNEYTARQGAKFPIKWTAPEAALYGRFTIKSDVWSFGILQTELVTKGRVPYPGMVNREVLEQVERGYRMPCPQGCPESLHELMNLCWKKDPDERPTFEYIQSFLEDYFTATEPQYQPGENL
Chain of Death-associated protein kinase 3 (Homo sapiens) (O43293 whole entry, looked up): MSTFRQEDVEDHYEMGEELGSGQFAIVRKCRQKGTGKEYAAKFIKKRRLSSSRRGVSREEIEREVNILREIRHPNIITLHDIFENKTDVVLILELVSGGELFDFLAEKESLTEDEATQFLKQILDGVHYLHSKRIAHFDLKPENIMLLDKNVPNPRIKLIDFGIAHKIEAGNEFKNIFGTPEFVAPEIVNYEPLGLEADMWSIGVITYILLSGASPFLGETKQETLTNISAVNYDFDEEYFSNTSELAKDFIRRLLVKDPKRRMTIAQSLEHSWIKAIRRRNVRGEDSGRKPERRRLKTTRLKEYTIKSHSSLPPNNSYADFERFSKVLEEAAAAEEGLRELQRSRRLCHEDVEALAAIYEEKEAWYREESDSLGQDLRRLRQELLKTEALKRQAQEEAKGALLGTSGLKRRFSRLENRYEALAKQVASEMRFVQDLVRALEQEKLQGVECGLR

In the case of `Ic1cccc(CSc2nnc(-c3ccncc3)o2)c1`, the residual activity [1] is reported as 83%, the residual activity [2] is reported as 89% (inactive) and the residual activity [3] is reported as 89%. For the same molecule, the residual activity [4] was 96%, the residual activity [5] was 84% and the residual activity [6] was 101%. The residual activity [7] was 107%, the residual activity [8] was 105% and the residual activity [9] was 77%. For the same molecule, the residual activity [10] was 64%.

`Cc1nc(-c2ccccc2)c(-c2ccncc2)o1` was tested, and the residual activity [1] was 101%, the residual activity [2] was 104% (inactive) and the residual activity [3] was 100%. The residual activity [4] was 121%, the residual activity [5] was 99% and the residual activity [6] was 127%. The residual activity [7] was 106%, the residual activity [8] was 94% and the residual activity [9] was 60%. It also gave a residual activity [10] of 40%.

For `COc1ccc(CNc2nc(N(CCO)CCO)nc3c2ncn3C(C)C)cc1`, the residual activity [1] was 86%, the residual activity [2] was 97% (inactive) and the residual activity [3] was 93%. For the same molecule, the residual activity [4] was 100%, the residual activity [5] was 89% and the residual activity [6] was 102%. For the same molecule, the residual activity [7] was 99%, the residual activity [8] was 92% and the residual activity [9] was 85%. For the same molecule, the residual activity [10] was 69%.

In the case of `O=C1NC(=O)/C(=C\c2ccc3nccnc3c2)S1`, the residual activity [1] is reported as 65%, the residual activity [2] is reported as 83% (inactive) and the residual activity [3] is reported as 79%. For the same molecule, the residual activity [4] was 119%, the residual activity [5] was 102% and the residual activity [6] was 109%. It also gave a residual activity [7] of 71%, a residual activity [8] of 21% and a residual activity [9] of 73%. For the same molecule, the residual activity [10] was 44%.

In the case of `O=c1c2ccccc2[nH]c(=S)n1CCN1CCC(=C(c2ccc(F)cc2)c2ccc(F)cc2)CC1`, the residual activity [1] is reported as 94%, the residual activity [2] is reported as 116% (inactive) and the residual activity [3] is reported as 102%. It also gave a residual activity [4] of 105%, a residual activity [5] of 96% and a residual activity [6] of 101%. The residual activity [7] was 75%, the residual activity [8] was 74% and the residual activity [9] was 83%. The residual activity [10] was 94%.

For `O=C1NC(=O)/C(=C/c2ccc3c(c2)OC(F)(F)O3)S1`, the residual activity [1] was 85%, the residual activity [2] was 104% (inactive) and the residual activity [3] was 98%. For the same molecule, the residual activity [4] was 117%, the residual activity [5] was 116% and the residual activity [6] was 116%. The residual activity [7] was 102%, the residual activity [8] was 98% and the residual activity [9] was 92%. The residual activity [10] was 101%.

For `Oc1c2ccccc2c2c3c(cccc13)N=N2`, the residual activity [1] was 77%, the residual activity [2] was 87% (inactive) and the residual activity [3] was 77%. For the same molecule, the residual activity [4] was 98%, the residual activity [5] was 51% and the residual activity [6] was 94%. It also gave a residual activity [7] of 87%, a residual activity [8] of 45% and a residual activity [9] of 69%. The residual activity [10] was 61%.

With `COc1cc2ncnc(Nc3ccc(Oc4ccccc4)cc3)c2cc1OC` the residual activity [1] was 41%, the residual activity [2] was 88% (inactive) and the residual activity [3] was 49%. For the same molecule, the residual activity [4] was 9%, the residual activity [5] was 4% and the residual activity [6] was 114%. It also gave a residual activity [7] of 103% and a residual activity [8] of 117%.

In the case of `O=[N+]([O-])c1ccc(-c2nc(-c3ccc(F)cc3)c(-c3ccncc3)[nH]2)cc1`, the residual activity [1] is reported as 95%, the residual activity [2] is reported as 92% (inactive) and the residual activity [3] is reported as 98%. The residual activity [4] was 103%, the residual activity [5] was 102% and the residual activity [6] was 122%. It also gave a residual activity [7] of 92%, a residual activity [8] of 102% and a residual activity [9] of 20%. The residual activity [10] was 13%.

With `COc1ccc(S(=O)(=O)N(CCO)c2ccccc2CN(C)C/C=C/c2ccc(Cl)cc2)cc1` the residual activity [1] was 88%, the residual activity [2] was 100% (inactive) and the residual activity [3] was 88%. For the same molecule, the residual activity [4] was 119%, the residual activity [5] was 79% and the residual activity [6] was 105%. It also gave a residual activity [7] of 96%, a residual activity [8] of 96% and a residual activity [9] of 78%. It also gave a residual activity [10] of 73%.

`N#C/C(=C(\N)Sc1ccc(N)cc1)c1ccccc1C(F)(F)F` was tested, and the residual activity [1] was 89%, the residual activity [2] was 93% (inactive) and the residual activity [3] was 89%. The residual activity [4] was 107%, the residual activity [5] was 101% and the residual activity [6] was 100%. The residual activity [7] was 89%, the residual activity [8] was 100% and the residual activity [9] was 76%. For the same molecule, the residual activity [10] was 66%.

For `CO[C@@H]1[C@H](N(C)C(=O)c2ccccc2)C[C@H]2O[C@]1(C)n1c3ccccc3c3c4c(c5c6ccccc6n2c5c31)C(=O)NC4`, the residual activity [1] was 60%, the residual activity [2] was 91% (inactive) and the residual activity [3] was 76%. For the same molecule, the residual activity [4] was 5%, the residual activity [5] was 4% and the residual activity [6] was 70%. It also gave a residual activity [7] of 56%, a residual activity [8] of 59% and a residual activity [9] of 80%. For the same molecule, the residual activity [10] was 90%.

In the case of `Cc1ccc(NC2=CC(=O)c3sc(C)nc3C2=O)cc1`, the residual activity [1] is reported as 90%, the residual activity [2] is reported as 80% (inactive) and the residual activity [3] is reported as 95%. The residual activity [4] was 118%, the residual activity [5] was 105% and the residual activity [6] was 113%. For the same molecule, the residual activity [7] was 95%, the residual activity [8] was 82% and the residual activity [9] was 84%. For the same molecule, the residual activity [10] was 87%.

For `Oc1ccc(-c2nc(-c3ccc(F)cc3)c(-c3ccncc3)[nH]2)cc1`, the residual activity [1] was 84%, the residual activity [2] was 109% (inactive) and the residual activity [3] was 75%. It also gave a residual activity [4] of 105%, a residual activity [5] of 34% and a residual activity [6] of 117%. The residual activity [7] was 121%, the residual activity [8] was 101% and the residual activity [9] was 14%.

`O=C1c2ccccc2-[n+]2ccc3c([nH]c4ccccc43)c21` was tested, and the residual activity [1] was 92%, the residual activity [2] was 91% (inactive) and the residual activity [3] was 93%. It also gave a residual activity [4] of 113%, a residual activity [5] of 86% and a residual activity [6] of 128%. The residual activity [7] was 73%, the residual activity [8] was 78% and the residual activity [9] was 71%. It also gave a residual activity [10] of 73%.

For `Oc1ccc(Nc2nc(-c3ccc(Cl)cc3)cs2)cc1`, the residual activity [1] was 99%, the residual activity [2] was 109% (inactive) and the residual activity [3] was 91%. For the same molecule, the residual activity [4] was 123%, the residual activity [5] was 92% and the residual activity [6] was 115%. It also gave a residual activity [7] of 110%, a residual activity [8] of 133% and a residual activity [9] of 84%. The residual activity [10] was 84%.

In the case of `O=C1NC(=O)c2cc(Nc3ccc(F)cc3)c(Nc3ccc(F)cc3)cc21`, the residual activity [1] is reported as 34%, the residual activity [2] is reported as 87% (inactive) and the residual activity [3] is reported as 46%. It also gave a residual activity [4] of 61%, a residual activity [5] of 10% and a residual activity [6] of 113%. For the same molecule, the residual activity [7] was 104% and the residual activity [8] was 99%.
